Laboratory results from PubChem BioAssay (NCATS).
Records with an inconclusive call do not appear. Activity calls are given as the source filed them. Unless noted, calls follow the shape of the dose curve; as a rule, active = well fitted curve in either direction with a large enough effect (not every such curve was filed as active); inconclusive = small, poorly fitted or top-dose-only effect, or another doubt; inactive = flat fitted curve, though single readings scatter.

What was measured:
[1] = AP1 Signaling Pathway (AID 357); details: ME-180 AP-1-bla reporter, EGF-induced, beta-lactamase ratio, 5 h; at 7.69 µM (top of the series) unless noted;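 also: ME-180 reporter cells stimulated with EGF at its EC50 level; % is scaled to controls: 0 for no effect and ±100 for the full control effect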
How it was run: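 A ratiometric CCF4 readout (405 nm excitation; 460 and 530 nm emission) quantified AP-1-driven beta-lactamase in ME-180 cells after 5 h with compound and EC50 EGF; AC50 values were derived for activators and inhibitors.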

[2] = target: Cytochrome P450 1A2 (Homo sapiens) (UniProt P05177); assay: p450-cyp1a2 (AID 410; calls by dose curve; also: potency is read from the fitted curve at half-maximal effect;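 as to activity change, negative = inhibition: -100% = full effect of reference inhibitor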)
How it was run: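 Luminescent demethylation readout: Luciferin-ME (100uM, equal to Km) turned over by 20nM CYP1A2 for 60 min at room temperature after NADPH regeneration addition, following 10 min compound preincubation. Normalization used 57 uM furafylline as full inhibition.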

[3] = NFAT Signaling Pathway (AID 444); details: Jurkat NFAT-bla M1, carbachol, beta-lactamase ratio, 5 h; at 7.69 µM (top of the series) unless noted;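 also: carbachol stimulus at about its EC50 of 1 µM final; % is scaled to controls: 0 for no effect and ±100 for the full control effect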
How it was run: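 Jurkat cells with NFAT-driven β-lactamase reporter and co-expressed M1 receptor, stimulated with carbachol (final 1 uM, ~EC50), compound titration, 5 h at 37 °C. CCF4 loaded 1 h at RT; 460/530 nm ratio gave %activity and AC50.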

[4] = Stat Signaling Pathway (AID 446); details: ME-180 (cervical carcinoma) SIE beta-lactamase reporter, IL-6 stimulated, 5 h; at 7.69 µM (top of the series) unless noted;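 also: ME-180 cervical cancer cells given 40 pM IL-6 alongside compound; SIE-controlled beta-lactamase reporter measured as 460/530 nm FRET emission ratio; % is scaled to controls: 0 for no effect and ±100 for the full control effect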
How it was run: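 Overnight-plated ME-180 cells bearing a STAT Inducible Element beta-lactamase reporter; 5 h co-exposure to compound and 40 pM IL-6; values normalized to 300 pM IL-6 and 125 nM JAK inhibitor controls.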

[5] = target: Glucocorticoid receptor (Homo sapiens) (UniProt P04150); assay: GR-GFP Redistribution (AID 450;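 active = compounds whose dose series gives a full or clear partial fitted curve of increased nuclear translocation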; also: potency is read from the fitted curve at half-maximal effect); details: U2OS GR-GFP nuclear translocation, laser cytometry, 2 h
[6] = target: Glucocorticoid receptor (Homo sapiens) (UniProt P04150); assay: GR-EFC Redistribution (AID 451; calls by dose curve; also: potency is read from the fitted curve at half-maximal effect); details: CHO-K1 GR-EFC translocation, beta-gal luminescence, 2 h
How it was run: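 CHO-K1 cells expressing nuclear EA and GR-ED fragments of b-gal; compounds titrated up to 46 uM final, 2 h at 37 C. GR nuclear translocation read as complemented b-gal luminescence after 1 h RT detection.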

[7] = target: Mitogen-activated protein kinase 10 (Mus musculus) (UniProt Q61831); assay: JNK3 AlphaScreen Assay (AID 530);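 also: kinase came from lysate of stimulated human HepG2 cells; signal reports phosphorylation of biotinylated GST-cJun 1-79 at Ser73 with 10 µM ATP; % is scaled to controls: 0 for no effect and ±100 for the full control effect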
How it was run: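 Activity was read by AlphaScreen after JNK3-containing HepG2 lysate (cytokine pre-activated) phosphorylated biotinylated GST-cJun with 10 uM ATP at room temperature. Phospho-Ser73 cJun antibody with Protein-A acceptor beads provided detection.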

[8] = target: 3',5'-cyclic-AMP phosphodiesterase 4B (Homo sapiens) (UniProt Q07343); assay: qHTS Assay for Inhibitors of PDE-IV (AID 607; active = well fitted activation curve with a large enough effect in the main read-out, with a control signal flat, not every such curve was filed as active; also: % of control where 0% means no effect)
How it was run: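 Live HEK293 cells with a modified cyclic nucleotide-gated (CNG) channel report intracellular cAMP via membrane-potential dye fluorescence (ex 535/em 590 nm). Endogenous PDE-IV was targeted. Compounds were tested at up to 22.9 uM final; RO 20-1724 100 uM served as control.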

[9] = target: Cytochrome P450 3A4 (Homo sapiens) (UniProt P08684); assay: qHTS Assay for Activators of Cytochrome P450 3A4 (AID 885; active = well fitted curve in the direction sought with a large enough effect; an effect the other way counts as inactive or inconclusive; also: nearly all actives have a fitted effect of over 65% in size; also: potency is read from the fitted curve at half-maximal effect)
How it was run: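 Using 20nM recombinant human CYP3A4 in potassium phosphate (200mM), substrate Luciferin-PPXE at 25uM, luminescent luciferin detection followed a 60-min RT NADPH reaction; data scaled to 57 uM ketoconazole.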

[10] = target: Guanine nucleotide-binding protein G(i) subunit alpha-1 (Homo sapiens) (UniProt P63096); assay: qHTS Assay for Inhibitors of RGS12 GoLoco Motif Activity (Green Fluorophore) (AID 879; active = well fitted curve in the direction sought with a large enough effect; an effect the other way counts as inactive or inconclusive;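 also: 0% = labeled peptide with Gαi1 and full inhibition = labeled peptide alone without protein; negative values mean loss of peptide binding seen as reduced polarization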)
How it was run: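 A drop in FITC polarization marked displacement of the FITC-tagged RGS12 GoLoco peptide (10 nM) from Gαi1 (50 nM). Compounds were incubated 10 min at room temperature in Tris pH 7.5 buffer containing 150 mM NaCl, 0.1 mM GDP and 0.05% NP40; unlabeled peptide titration served as control.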

[11] = qHTS Assay for Identification of Small Molecule Agonists for Thrombopoietin (TPO) Signaling Pathway (AID 917; active = well fitted curve in the direction sought with a large enough effect; an effect the other way counts as inactive or inconclusive; also: % is scaled to controls: 0 for no effect and ±100 for the full control effect)
How it was run: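 Quantitative HTS for pathway activators: compounds were pin-transferred onto IL-3-starved Ba/F3 cells expressing human TPO receptor, TPO was added at its EC50 (26 pM final), and after 24 hrs at 37 C reporter luciferase was measured.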

[12] = target: Muscarinic acetylcholine receptor M1 (Rattus norvegicus) (UniProt P08482); assay: qHTS Assay for Antagonists of Acetylcholine Muscarinic M1 Receptor: Kinetic Measurement of Intracellular Calcium Response (AID 943; active = well fitted curve in the direction sought with a large enough effect; an effect the other way counts as inactive or inconclusive;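 also: Fluo-4 calcium signal as peak divided by basal fluorescence over 4 min; nearly all actives have a fitted effect of over 75% in size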)
How it was run: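 Antagonism measured as reduction of carbachol-evoked (EC80, 100 nM final) calcium flux in rat M1-CHO cells after 10 min compound exposure. Fluo-4 signal read kinetically; ratio of maximal to basal fluorescence.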

[13] = target: Pyruvate kinase (Leishmania mexicana) (UniProt Q27686); assay: qHTS Validation Assay for Inhibitors of Leishmania Mexicana Pyruvate Kinase (AID 945; active = well fitted curve in the direction sought with a large enough effect; an effect the other way counts as inactive or inconclusive;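 also: 0% = DMSO only neutral control wells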)
How it was run: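 qHTS eight-point titrations against 0.2 nM LmPYK (E451W) in imidazole buffer pH 7.2 with 0.5 mM PEP, 0.1 mM ADP; 1 h, room temperature. Readout: PKLight luminescence, normalized to neutral DMSO wells.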

[14] = target: Pyruvate kinase PKM (Homo sapiens) (UniProt P14618); assay: qHTS Assay for Activators of Human Muscle Pyruvate Kinase (AID 954; active = well fitted curve in the direction sought with a large enough effect, not every such curve was filed as active;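 also: 0% = uninhibited enzyme and -100% = no enzyme or full thiadiazolimine inhibition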)
How it was run: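 Screening used highly purified human pyruvate kinase M2 under submaximal activity, with PEP at its Km and ADP below Km. After an hour at room temperature, ATP was read by luciferase luminescence.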

[15] = target: Alpha-galactosidase A (Homo sapiens) (UniProt P06280); assay: Counterscreen for Glucocerebrosidase Inhibitors: qHTS Assay for Human alpha-Galactosidase at pH 4.5 (AID 992; active = well fitted curve in the direction sought with a large enough effect; an effect the other way counts as inactive or inconclusive; also: 0% is about no effect)
How it was run: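 Each compound is preincubated briefly with 2 nM enzyme before substrate addition (80 uM); plates then sit 20 min at ambient temperature, are quenched with 1M NaOH/1M glycine, and read fluorometrically.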

[16] = target: alpha-glucosidase (Oryza sativa, rice) (UniProt Q653V4); assay: Counterscreen for Glucocerebrosidase Inhibitors: qHTS Assay for Rice alpha-Glucosidase at pH 5.0 (AID 997; active = well fitted curve in the direction sought with a large enough effect; an effect the other way counts as inactive or inconclusive;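 also: 0% = full activity with enzyme and -100% = basal without enzyme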)
How it was run: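 Endpoint fluorogenic assay at pH 5.0: compounds (0.7 nM to 77 uM) titrated against 4 nM rice enzyme and 400 uM 4-MU-alpha-glucoside for 20 min at room temperature; NaOH/glycine stop, read ex 365/em 440 nm, Hill-fitted AC50.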

[17] = target: Cytochrome P450 2D6 (Homo sapiens) (UniProt P10635); assay: qHTS Assay for Inhibitors and Substrates of Cytochrome P450 2D6 (AID 891; active = well fitted curve in the direction sought with a large enough effect; an effect the other way counts as inactive or inconclusive; also: nearly all actives have a fitted effect of over 60% in size; also: potency is read from the fitted curve at half-maximal effect)
How it was run: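 Luminescent read-out of luciferin formed by 5 nM human CYP2D6 demethylating 30 uM Luciferin-ME EGE (Km level) over 60 min at room temperature after NADPH regeneration addition. Data normalized to full inhibition by 1.43 uM quinidine.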

[18] = target: Cytochrome P450 2C19 (Homo sapiens) (UniProt P33261); assay: qHTS Assay for Inhibitors and Substrates of Cytochrome P450 2C19 (AID 899; active = well fitted curve in the direction sought with a large enough effect; an effect the other way counts as inactive or inconclusive; also: % is scaled to controls: 0 for no effect and ±100 for the full control effect; nearly all actives have a fitted effect of over 60% in size)
How it was run: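 Luminescent read-out of luciferin formed from Luciferin-H EGE (10uM, equal to KM). Enzyme 5nM in 50mM KPO4; compound added, 10 min at 37C, then NADPH regenerating system for 60 min at 37C. Full inhibition defined by 57uM ketoconazole.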

[19] = target: Cytochrome P450 2C9 (Homo sapiens) (UniProt P11712); assay: qHTS Assay for Inhibitors and Substrates of Cytochrome P450 2C9 (AID 883; active = well fitted curve in the direction sought with a large enough effect; an effect the other way counts as inactive or inconclusive; also: potency is read from the fitted curve at half-maximal effect; nearly all actives have a fitted effect of over 60% in size)
How it was run: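 10nM CYP2C9 + 100uM Luciferin-H (=KM), 25mM KPO4; cpd 10 min 37C; NADPH regen, 60 min 37C; stop/detect with P450 Glo-Buffer 20 min; luminescence. Norm. to 57uM sulphaphenazole as full inhibition.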

Sequence of 3',5'-cyclic-AMP phosphodiesterase 4B (Homo sapiens) (Q07343 whole entry, looked up): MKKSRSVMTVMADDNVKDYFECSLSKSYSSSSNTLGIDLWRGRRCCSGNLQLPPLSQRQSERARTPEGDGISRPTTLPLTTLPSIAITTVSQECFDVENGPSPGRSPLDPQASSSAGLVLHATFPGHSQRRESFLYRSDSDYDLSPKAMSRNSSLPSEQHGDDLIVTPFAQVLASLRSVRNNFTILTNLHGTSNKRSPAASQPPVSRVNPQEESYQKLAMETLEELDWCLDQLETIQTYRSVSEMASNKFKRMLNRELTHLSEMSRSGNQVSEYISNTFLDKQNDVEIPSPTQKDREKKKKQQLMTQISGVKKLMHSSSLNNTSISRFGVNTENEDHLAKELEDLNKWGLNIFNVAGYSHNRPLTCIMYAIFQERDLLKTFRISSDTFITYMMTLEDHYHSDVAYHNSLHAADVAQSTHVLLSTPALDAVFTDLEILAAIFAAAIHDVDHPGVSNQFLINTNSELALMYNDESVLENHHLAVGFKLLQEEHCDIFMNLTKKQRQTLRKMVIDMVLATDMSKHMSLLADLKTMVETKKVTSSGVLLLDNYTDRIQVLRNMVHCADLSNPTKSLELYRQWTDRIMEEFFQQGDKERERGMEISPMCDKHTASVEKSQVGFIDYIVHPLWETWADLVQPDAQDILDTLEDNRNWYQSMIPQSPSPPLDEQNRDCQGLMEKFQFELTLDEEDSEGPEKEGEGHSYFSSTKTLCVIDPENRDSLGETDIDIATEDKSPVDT
Sequence of Cytochrome P450 1A2 (Homo sapiens) (P05177 whole entry, looked up): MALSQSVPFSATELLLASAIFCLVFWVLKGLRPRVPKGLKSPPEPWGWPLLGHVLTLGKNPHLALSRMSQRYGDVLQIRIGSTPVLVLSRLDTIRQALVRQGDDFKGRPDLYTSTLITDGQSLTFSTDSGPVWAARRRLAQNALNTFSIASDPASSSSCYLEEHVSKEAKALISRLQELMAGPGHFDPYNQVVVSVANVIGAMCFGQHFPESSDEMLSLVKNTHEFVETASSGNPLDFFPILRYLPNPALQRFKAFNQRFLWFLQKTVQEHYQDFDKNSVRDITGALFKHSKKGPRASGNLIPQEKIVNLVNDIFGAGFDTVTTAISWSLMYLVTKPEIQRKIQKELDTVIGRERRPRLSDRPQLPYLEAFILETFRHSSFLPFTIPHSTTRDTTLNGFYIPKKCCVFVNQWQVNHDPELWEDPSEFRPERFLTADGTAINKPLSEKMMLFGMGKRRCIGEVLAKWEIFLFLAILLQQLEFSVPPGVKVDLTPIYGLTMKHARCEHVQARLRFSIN
Sequence of Cytochrome P450 3A4 (Homo sapiens) (P08684 whole entry, looked up): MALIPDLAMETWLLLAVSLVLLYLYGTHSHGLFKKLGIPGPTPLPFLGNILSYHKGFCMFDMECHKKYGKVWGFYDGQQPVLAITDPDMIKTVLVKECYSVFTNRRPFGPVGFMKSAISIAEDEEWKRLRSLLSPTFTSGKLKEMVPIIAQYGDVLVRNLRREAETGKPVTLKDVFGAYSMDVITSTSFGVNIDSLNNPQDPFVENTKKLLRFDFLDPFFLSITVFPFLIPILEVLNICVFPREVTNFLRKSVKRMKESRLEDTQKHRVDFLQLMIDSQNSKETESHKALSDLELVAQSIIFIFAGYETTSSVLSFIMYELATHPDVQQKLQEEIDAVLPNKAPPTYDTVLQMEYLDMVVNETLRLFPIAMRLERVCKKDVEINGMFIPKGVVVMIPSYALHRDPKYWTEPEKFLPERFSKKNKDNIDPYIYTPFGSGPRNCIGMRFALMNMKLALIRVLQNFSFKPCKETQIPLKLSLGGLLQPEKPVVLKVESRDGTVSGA
Sequence of Glucocorticoid receptor (Homo sapiens) (P04150 whole entry, looked up, the tested form may be a part): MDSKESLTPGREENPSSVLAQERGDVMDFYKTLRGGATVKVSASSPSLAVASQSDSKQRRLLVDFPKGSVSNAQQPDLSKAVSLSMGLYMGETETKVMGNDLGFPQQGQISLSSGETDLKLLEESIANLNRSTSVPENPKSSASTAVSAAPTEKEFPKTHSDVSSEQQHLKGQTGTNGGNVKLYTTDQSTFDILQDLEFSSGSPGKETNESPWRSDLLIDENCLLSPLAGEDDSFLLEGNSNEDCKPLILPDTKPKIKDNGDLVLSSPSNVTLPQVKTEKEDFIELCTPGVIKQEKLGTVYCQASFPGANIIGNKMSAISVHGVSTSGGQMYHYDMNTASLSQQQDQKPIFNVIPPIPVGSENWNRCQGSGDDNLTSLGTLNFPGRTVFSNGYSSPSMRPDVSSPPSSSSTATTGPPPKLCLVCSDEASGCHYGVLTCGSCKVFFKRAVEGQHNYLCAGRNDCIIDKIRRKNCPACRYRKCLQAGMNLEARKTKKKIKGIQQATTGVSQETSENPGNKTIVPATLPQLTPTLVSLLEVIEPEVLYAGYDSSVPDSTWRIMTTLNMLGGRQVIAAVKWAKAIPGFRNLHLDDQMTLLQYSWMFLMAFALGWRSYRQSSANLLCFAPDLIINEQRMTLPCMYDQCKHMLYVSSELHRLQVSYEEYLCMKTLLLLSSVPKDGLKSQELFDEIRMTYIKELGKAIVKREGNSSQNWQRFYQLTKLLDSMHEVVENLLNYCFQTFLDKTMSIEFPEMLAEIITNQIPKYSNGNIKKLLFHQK
Sequence of Cytochrome P450 2C19 (Homo sapiens) (P33261 whole entry, looked up): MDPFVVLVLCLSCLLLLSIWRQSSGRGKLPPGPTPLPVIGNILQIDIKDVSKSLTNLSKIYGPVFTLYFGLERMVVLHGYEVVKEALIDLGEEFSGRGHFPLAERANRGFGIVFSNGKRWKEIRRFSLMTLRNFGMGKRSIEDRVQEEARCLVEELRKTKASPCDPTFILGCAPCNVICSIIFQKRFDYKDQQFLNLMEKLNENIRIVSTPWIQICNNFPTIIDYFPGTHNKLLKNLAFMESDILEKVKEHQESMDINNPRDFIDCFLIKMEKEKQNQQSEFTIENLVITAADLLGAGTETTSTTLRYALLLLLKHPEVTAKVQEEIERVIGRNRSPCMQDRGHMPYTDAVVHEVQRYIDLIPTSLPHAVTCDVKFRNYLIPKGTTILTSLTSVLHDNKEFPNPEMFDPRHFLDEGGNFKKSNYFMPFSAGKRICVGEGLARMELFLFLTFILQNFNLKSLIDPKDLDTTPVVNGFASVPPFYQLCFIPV
Sequence of Cytochrome P450 2D6 (Homo sapiens) (P10635 whole entry, looked up): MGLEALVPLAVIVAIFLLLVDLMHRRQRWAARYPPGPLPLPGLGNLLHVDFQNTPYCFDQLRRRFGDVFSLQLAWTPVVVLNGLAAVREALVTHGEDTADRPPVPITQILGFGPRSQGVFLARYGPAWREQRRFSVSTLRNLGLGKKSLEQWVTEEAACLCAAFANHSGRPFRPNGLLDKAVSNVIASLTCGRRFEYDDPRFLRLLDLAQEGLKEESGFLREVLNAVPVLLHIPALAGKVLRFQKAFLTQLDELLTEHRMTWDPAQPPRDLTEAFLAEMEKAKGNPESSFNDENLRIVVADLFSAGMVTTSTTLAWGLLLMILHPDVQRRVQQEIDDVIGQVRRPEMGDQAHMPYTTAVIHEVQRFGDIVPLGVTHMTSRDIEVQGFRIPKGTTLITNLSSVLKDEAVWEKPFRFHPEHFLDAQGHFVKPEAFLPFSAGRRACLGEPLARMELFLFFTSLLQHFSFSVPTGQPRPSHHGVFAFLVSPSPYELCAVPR
Sequence of Guanine nucleotide-binding protein G(i) subunit alpha-1 (Homo sapiens) (P63096 whole entry, looked up): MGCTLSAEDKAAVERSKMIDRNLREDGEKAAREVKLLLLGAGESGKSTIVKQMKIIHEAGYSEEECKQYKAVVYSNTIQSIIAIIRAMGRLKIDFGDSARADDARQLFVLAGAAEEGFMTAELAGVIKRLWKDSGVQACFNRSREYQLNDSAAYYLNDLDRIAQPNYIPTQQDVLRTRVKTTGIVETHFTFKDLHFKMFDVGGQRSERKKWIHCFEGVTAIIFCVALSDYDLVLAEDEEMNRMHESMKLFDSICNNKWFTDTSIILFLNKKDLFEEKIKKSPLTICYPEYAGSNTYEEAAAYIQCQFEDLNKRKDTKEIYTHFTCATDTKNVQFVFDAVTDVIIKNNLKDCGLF
Sequence of Alpha-galactosidase A (Homo sapiens) (P06280 whole entry, looked up): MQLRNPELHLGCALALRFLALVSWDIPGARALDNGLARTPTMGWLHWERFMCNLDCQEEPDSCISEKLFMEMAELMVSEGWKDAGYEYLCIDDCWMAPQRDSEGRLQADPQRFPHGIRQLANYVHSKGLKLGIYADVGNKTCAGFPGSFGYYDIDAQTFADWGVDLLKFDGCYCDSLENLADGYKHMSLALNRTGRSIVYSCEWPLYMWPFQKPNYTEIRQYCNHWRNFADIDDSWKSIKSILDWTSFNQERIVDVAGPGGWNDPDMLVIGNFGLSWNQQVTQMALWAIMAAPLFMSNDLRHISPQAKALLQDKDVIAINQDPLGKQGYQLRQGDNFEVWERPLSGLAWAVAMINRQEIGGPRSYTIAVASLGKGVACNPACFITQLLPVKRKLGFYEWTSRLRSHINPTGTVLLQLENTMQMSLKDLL
Sequence of Muscarinic acetylcholine receptor M1 (Rattus norvegicus) (P08482 whole entry, looked up): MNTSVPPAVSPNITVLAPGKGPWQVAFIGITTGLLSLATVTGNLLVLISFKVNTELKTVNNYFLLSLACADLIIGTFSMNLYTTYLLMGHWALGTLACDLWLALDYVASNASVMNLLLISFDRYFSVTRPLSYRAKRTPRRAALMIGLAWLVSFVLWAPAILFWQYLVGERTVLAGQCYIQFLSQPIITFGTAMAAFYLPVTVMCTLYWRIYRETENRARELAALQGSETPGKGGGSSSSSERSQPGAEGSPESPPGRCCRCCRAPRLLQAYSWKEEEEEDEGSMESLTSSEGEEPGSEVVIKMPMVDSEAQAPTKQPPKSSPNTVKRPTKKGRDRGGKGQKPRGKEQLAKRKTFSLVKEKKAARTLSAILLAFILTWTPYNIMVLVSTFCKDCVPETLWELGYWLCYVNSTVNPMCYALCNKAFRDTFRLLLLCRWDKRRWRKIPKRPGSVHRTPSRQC

NC(N)=Nc1nc2ccc([N+](=O)[O-])cc2[nH]1
active: Potency [2] 3.16 µM | Potency [9] 3.16 µM
inactive: activity change, negative = inhibition [1] 0.0978% | activity change, negative = inhibition [3] 0.0962% | activity, negative = inhibition [4] 9.75% | Potency [5] > 46 µM | Potency [6] > 9.22 µM | Potency [7] | Potency [8]

NC(=O)c1ncn([C@@H]2O[C@@H](CO)[C@@H](O)[C@H]2O)c1O
inactive: activity change, negative = inhibition [1] 15.7% [at 38 µM] | Potency [2] | activity change, negative = inhibition [3] 2.24% [at 38 µM] | activity, negative = inhibition [4] 3.38% [at 38 µM] | Potency [5] > 46 µM | Potency [6] > 46 µM | Potency [7] | Potency [8] | outcome [10] | outcome [11] | Potency [12] | outcome [13] | outcome [14] | outcome [15] | Potency [16]

C[N+]1(CCC(=O)c2ccco2)CC2CCC(CC2)C1 (stereo unspecified)
inactive: activity change, negative = inhibition [1] 6.86% | Potency [2] | activity change, negative = inhibition [3] 7.5% | activity, negative = inhibition [4] 1.18% | Potency [5] > 46 µM | Potency [6] > 9.22 µM | Potency [7] | Potency [8] | Potency [17]

C[N@+]1(CCC(=O)c2ccccc2)CC[C@H]2CC[C@H](C2)C1
inactive: activity change, negative = inhibition [1] 2.46% | Potency [2] | activity change, negative = inhibition [3] 3.4% | activity, negative = inhibition [4] 1.34% | Potency [5] > 46 µM | Potency [6] > 9.22 µM | Potency [7] | Potency [8] | Potency [18]

N#CCCn1c(=O)c(CCc2ccccc2)nc2cnc(Oc3ccccc3)nc21
inactive: activity change, negative = inhibition [1] -21% | activity change, negative = inhibition [3] -2.26% | activity, negative = inhibition [4] -14.5% | Potency [5] > 9.22 µM | Potency [6] > 46 µM | Potency [7] | Potency [8] | Potency [9]
active: Potency [2] 12.6 µM | Potency [19] 7.94 µM

O=C(Oc1ccc2c(c1)CN(Cc1ccccc1)CO2)c1ccccc1
active: Potency [17] 0.501 µM
inactive: activity change, negative = inhibition [1] 10.8% | activity change, negative = inhibition [2] -14.3% [at 2.29 µM] | activity change, negative = inhibition [3] 13.3% | activity, negative = inhibition [4] 2.87% | Potency [5] > 46 µM | Potency [6] > 9.22 µM | Potency [7] | Potency [8] | Potency [9]

N#C[C@@H](N=Nc1ccccc1C(=O)O)C(N)=O
inactive: activity change, negative = inhibition [1] 9.26% | Potency [2] | activity change, negative = inhibition [3] -8.71% | activity, negative = inhibition [4] -29.4% | Potency [5] > 46 µM | Potency [6] > 9.22 µM | Potency [7] | Potency [8] | Potency [18]
